Bioassay records: PubChem, several laboratories
MEKK2mut PB1 HTS: signal of MEK5 binding to mutant human MEKK2 PB1 domain; bead flow cytometry, Alexa488-MEK5 binding to MEKK2 mutant; percent response, % at 10 µM; 0.35% of 290,000 active; AID 1530; in the data active = percent response above about 24%, passing the limit was not always enough
MEKK3 PB1 HTS: modulators (inhibitors or enhancers) of MEK5 binding to human MEKK3 PB1 domain; bead-based flow cytometry, Alexa488-MEK5 binding to MEKK3; actives lie on both sides; 0 = blocked by unlabeled MEK5, 100 = vehicle; AID 1529; Q99759; 1.4% of 290,000 active; binding response (% of control), % at 10 µM;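 active = binding response more than 3 SD above or below the average of its plate-row segment, actives on both sides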;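 also: Alexa488 bead fluorescence after subtracting the streptavidin-only scavenger bead signal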
Target sequence (Q99759 whole entry, looked up, the tested form may be a part): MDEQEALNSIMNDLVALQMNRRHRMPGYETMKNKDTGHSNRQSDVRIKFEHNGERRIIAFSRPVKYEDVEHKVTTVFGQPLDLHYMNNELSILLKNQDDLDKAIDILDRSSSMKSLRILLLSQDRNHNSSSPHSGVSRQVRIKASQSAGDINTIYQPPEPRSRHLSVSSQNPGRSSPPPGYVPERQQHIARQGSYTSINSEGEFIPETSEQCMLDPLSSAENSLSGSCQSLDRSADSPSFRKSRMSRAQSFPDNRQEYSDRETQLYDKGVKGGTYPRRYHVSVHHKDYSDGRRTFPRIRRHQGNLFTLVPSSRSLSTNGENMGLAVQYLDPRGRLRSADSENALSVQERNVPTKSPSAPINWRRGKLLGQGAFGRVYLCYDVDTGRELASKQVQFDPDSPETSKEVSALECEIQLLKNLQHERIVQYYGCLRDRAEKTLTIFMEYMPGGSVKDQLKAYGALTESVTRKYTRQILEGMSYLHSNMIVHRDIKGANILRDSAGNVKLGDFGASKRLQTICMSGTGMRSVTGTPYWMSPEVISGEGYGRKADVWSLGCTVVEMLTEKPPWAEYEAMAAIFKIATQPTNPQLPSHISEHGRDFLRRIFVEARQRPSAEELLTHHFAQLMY
SUMO Mot1 rescue: inhibitors of SUMOylation pathway: yeast Mot1-301 growth rescue; 1% of 320,000 active; S. cerevisiae Mot1-301 growth rescue, ATP luminescence, 38.5C; percent above DMSO median, 100 means doubled; growth rescue, % at 18.8 µM;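 active = every valid replicate shows activation above 250% relative to neutral control wells; inactive = the rest, any valid replicate at or below 250%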
MEKK2 WT-MEK5: raises or lowers MEK5 binding to wildtype human MEKK2 PB1 domain | bead flow cytometry, Alexa488-MEK5 binding to MEKK2 WT; actives lie on both sides | binding response (% of control), % at 10 µM | 1.1% of 290,000 active; in the data active = binding response below about 67% or above about 130%
CHT inh: inhibitors of human choline transporter CHT. Q9GZV3. CHT-expressing cells, membrane potential dye, choline response; active compounds read low. B-score at 10 µM. 0.86% of 310,000 active. AID 488975;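 active = B-score over 3 SD under the library average, and starting fluorescence ratio not unusually high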;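 also: choline stimulus applied at its EC90 after an EC20 pre-addition; B-score computed on integrated fluorescence ratio after choline addition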
CHT allo act: allosteric activators of human choline transporter CHT; CHT-expressing cells, membrane potential dye, choline EC20; active compounds read high; LV-AA mutant CHT in HEK293 cells; Q9GZV3; 0.49% of 310,000 active; B-score at 10 µM; AID 488977;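 active = initial fluorescence not abnormally high and integrated response B-score, plate-corrected, over 3 SD above library mean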
MEKK2wt confirm: raises or lowers MEK5 binding to wildtype human MEKK2, retest; shares compounds with MEKK3 PB1 HTS; 2.4% of 5,900 active; binding response (% of control), % at 10 µM; bead flow cytometry, Alexa488-MEK5 binding to MEKK2 WT; actives lie on both sides; AID 1892; in the data active = binding response below about 16% or above about 210%; inactive = in between
MEKK2mut confirm: signal of MEK5 binding to mutant human MEKK2, retest | shares compounds with MEKK3 PB1 HTS | bead flow cytometry, Alexa488-MEK5 binding to MEKK2 mutant | percent response, % at 10 µM | 2% of 5,900 active; in the data active = percent response mostly above about 71%, no sharp cut-off; inactive = mostly below about 38%;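 also: higher means compound restores mutant binding toward wildtype level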
MEKK3 confirm: confirmation of inhibitors of MEK5 binding to human MEKK3; shares compounds with MEKK3 PB1 HTS; bead flow cytometry, Alexa488-MEK5 binding to MEKK3; active compounds read low; binding response (% of control), % at 10 µM; 1.8% of 5,900 active; AID 1894;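 active = binding response below 72% of control, or above a set upper limit, though filed actives all read lower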;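 also: lower values mean stronger disruption of MEK5 binding to MEKK3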
Numbers stand for hits; [ ] = dose if it differs, or a comment. Shown are actives, neighbours in structure and some others; about 4.1% of the full set was active somewhere.

How did CCCn1c(SCC(=O)c2c[nH]c3ccccc23)nnc1-c1ccncc1 do in these assays?
MEKK2mut PB1 HTS: inactive; MEKK3 PB1 HTS: 71[inhibitor]; SUMO Mot1 rescue: inactive; MEKK2 WT-MEK5: inactive; CHT inh: inactive; CHT allo act: inactive; MEKK2wt confirm: inactive; MEKK2mut confirm: inactive; MEKK3 confirm: inactive

Results for Cc1cccnc1NC(=O)C(C)N1C(=O)c2ccccc2C1=O (centres undefined) ?
MEKK2mut PB1 HTS: inactive; MEKK3 PB1 HTS: 131.0; SUMO Mot1 rescue: inactive; MEKK2 WT-MEK5: inactive; CHT inh: inactive; CHT allo act: inactive; MEKK2wt confirm: inactive; MEKK2mut confirm: inactive; MEKK3 confirm: inactive

How did c1ccc(CSc2cc3ccccc3[nH]2)cc1 do in these assays?
SUMO Mot1 rescue: inactive; CHT inh: inactive; CHT allo act: inactive

How did O=C(CCC(=O)Nc1ccc(F)cc1)N/N=C/c1ccccc1O do in these assays?
MEKK2mut PB1 HTS: inactive; MEKK3 PB1 HTS: 149; SUMO Mot1 rescue: inactive; MEKK2 WT-MEK5: inactive; CHT inh: inactive; CHT allo act: inactive; MEKK2wt confirm: inactive; MEKK2mut confirm: inactive; MEKK3 confirm: inactive

What do the screens show for `O=C(NC(=S)NCc1cccnc1)c1ccccc1[N+](=O)[O-]`?
MEKK2mut PB1 HTS: inactive; MEKK3 PB1 HTS: 2.0[inhibitor]; SUMO Mot1 rescue: inactive; MEKK2 WT-MEK5: 2.0[inhibitor]; CHT inh: inactive; CHT allo act: inactive; MEKK2wt confirm: inactive; MEKK2mut confirm: inactive; MEKK3 confirm: inactive

What do the screens show for `Cc1csc(NC(=O)CSc2nnc(NC(=O)COc3ccccc3)s2)n1`?
MEKK2mut PB1 HTS: inactive; MEKK3 PB1 HTS: inactive; SUMO Mot1 rescue: inactive; MEKK2 WT-MEK5: inactive; CHT inh: inactive; CHT allo act: inactive

Results for O=C(N/N=C/c1ccc(Cl)cc1Cl)c1n[nH]c2c1CCCC2 ?
MEKK2mut PB1 HTS: inactive; MEKK3 PB1 HTS: 128; SUMO Mot1 rescue: inactive; MEKK2 WT-MEK5: inactive; CHT inh: inactive; CHT allo act: inactive; MEKK2wt confirm: inactive; MEKK2mut confirm: inactive; MEKK3 confirm: inactive

How did Fc1ccccc1NC(=S)N1CCN(Cc2ccccc2)CC1 do in these assays?
MEKK2mut PB1 HTS: inactive; MEKK3 PB1 HTS: 139.0; SUMO Mot1 rescue: inactive; MEKK2 WT-MEK5: inactive; CHT inh: inactive; CHT allo act: inactive; MEKK2wt confirm: inactive; MEKK2mut confirm: inactive; MEKK3 confirm: inactive

How did Cc1ccc[n+](CC(=O)Nc2nc3ccccc3s2)c1 do in these assays?
MEKK2mut PB1 HTS: inactive; MEKK3 PB1 HTS: inactive; SUMO Mot1 rescue: inactive; MEKK2 WT-MEK5: inactive; CHT inh: inactive; CHT allo act: inactive

How did CC1CCN(S(=O)(=O)N2CCC(C(=O)NCCC3=CCCCC3)CC2)CC1 do in these assays?
MEKK2mut PB1 HTS: inactive; MEKK3 PB1 HTS: 70[inhibitor]; SUMO Mot1 rescue: inactive; MEKK2 WT-MEK5: inactive; CHT inh: inactive; CHT allo act: inactive; MEKK2wt confirm: inactive; MEKK2mut confirm: inactive; MEKK3 confirm: inactive

What do the screens show for `CCOC(=O)c1cnn(-c2ccc([N+](=O)[O-])cc2)c1N`?
MEKK2mut PB1 HTS: inactive; MEKK3 PB1 HTS: inactive; SUMO Mot1 rescue: inactive; MEKK2 WT-MEK5: inactive; CHT inh: inactive; CHT allo act: inactive

Results for OCC[C@H]1C[C@@H](O)[C@H](O)[C@]2(Cc3ccccc3CO2)O1 ?
SUMO Mot1 rescue: inactive; CHT inh: inactive; CHT allo act: inactive

Results for CC(=O)ONC(=Nc1ccccc1)c1nonc1N ?
MEKK2mut PB1 HTS: inactive; MEKK3 PB1 HTS: 47[inhibitor]; SUMO Mot1 rescue: inactive; MEKK2 WT-MEK5: inactive; CHT inh: inactive; CHT allo act: inactive; MEKK2wt confirm: inactive; MEKK2mut confirm: inactive; MEKK3 confirm: inactive

How did COc1ccc(C(=O)NCCCNC(=O)c2ccccn2)cc1 do in these assays?
MEKK2mut PB1 HTS: inactive; MEKK3 PB1 HTS: inactive; SUMO Mot1 rescue: inactive; MEKK2 WT-MEK5: inactive; CHT inh: inactive; CHT allo act: inactive

Results for Cc1cc(C)c2sc(N(CCN(C)C)C(=O)c3ccc4ccccc4c3)nc2c1 ?
MEKK2mut PB1 HTS: inactive; MEKK3 PB1 HTS: inactive; SUMO Mot1 rescue: inactive; MEKK2 WT-MEK5: inactive; CHT inh: inactive; CHT allo act: inactive

Results for O=C(NCc1cccnc1)c1ccc(-c2ccc(Cl)cc2)o1 ?
MEKK2mut PB1 HTS: inactive; MEKK3 PB1 HTS: inactive; SUMO Mot1 rescue: inactive; MEKK2 WT-MEK5: inactive; CHT inh: inactive; CHT allo act: inactive

Results for Cc1ccccc1S(=O)(=O)Cc1ccc(C(=O)NCc2ccccc2)o1 ?
MEKK2mut PB1 HTS: inactive; MEKK3 PB1 HTS: inactive; SUMO Mot1 rescue: inactive; MEKK2 WT-MEK5: inactive; CHT inh: inactive; CHT allo act: inactive

How did Cc1ccc(N2CC(C(=O)NCCc3ccc(S(N)(=O)=O)cc3)CC2=O)cc1 (centres undefined) do in these assays?
MEKK2mut PB1 HTS: inactive; MEKK3 PB1 HTS: 77.0[inhibitor]; SUMO Mot1 rescue: inactive; MEKK2 WT-MEK5: inactive; CHT inh: inactive; CHT allo act: inactive; MEKK2wt confirm: inactive; MEKK2mut confirm: inactive; MEKK3 confirm: inactive

How did CC(C)(CC(=O)N1CCN(c2ccc(Cl)cc2)CC1)CC1=NS(=O)(=O)c2ccccc2N1 do in these assays?
SUMO Mot1 rescue: inactive; CHT inh: inactive; CHT allo act: inactive

Results for CCN1CCCC1CNC(=O)c1cc2c(-c3ccc(Cl)cc3)nn(C)c2s1 (centres undefined) ?
MEKK2mut PB1 HTS: 29; MEKK3 PB1 HTS: inactive; SUMO Mot1 rescue: inactive; MEKK2 WT-MEK5: 210; CHT inh: inactive; CHT allo act: inactive; MEKK2wt confirm: inactive; MEKK2mut confirm: inactive; MEKK3 confirm: inactive

Results for CC(=O)Nc1ccc(NC(=O)CSc2ncc(C(=O)Nc3ccccc3)c(=O)n2C)cc1 ?
SUMO Mot1 rescue: inactive; CHT inh: inactive; CHT allo act: inactive

How did COc1cc2nc(Nc3ccc(C)c(C)c3)nc(N)c2cc1OC do in these assays?
MEKK2mut PB1 HTS: 28; MEKK3 PB1 HTS: inactive; SUMO Mot1 rescue: inactive; MEKK2 WT-MEK5: 159; CHT inh: inactive; CHT allo act: inactive; MEKK2wt confirm: inactive; MEKK2mut confirm: inactive; MEKK3 confirm: inactive

How did CN(C)C(=O)NCc1ccc(S(N)(=O)=O)cc1 do in these assays?
MEKK2mut PB1 HTS: inactive; MEKK3 PB1 HTS: 39.0[inhibitor]; SUMO Mot1 rescue: inactive; MEKK2 WT-MEK5: inactive; CHT inh: inactive; CHT allo act: inactive; MEKK2wt confirm: inactive; MEKK2mut confirm: inactive; MEKK3 confirm: inactive

Results for CCOC(=O)Nc1csnn1 ?
MEKK2mut PB1 HTS: inactive; MEKK3 PB1 HTS: inactive; MEKK2 WT-MEK5: inactive
